The text below walks through data of PubChem BioAssay (NCATS).

Inconclusive results are not listed. The source made the active and inactive calls. Calls follow the shape of the full dose curve.

Assay [1] in a line: qHTS drug screen for cell cycle checkpoint inhibitors in PARPi-resistant BRCA-mutant ovarian cancer cell lines. (AID 1963452). Particulars: PEO1/OlaR viability, CellTiter-Glo luminescence, 96 h, stronger effect = lower value. The gist of the method:
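PEO1, PEO4 and PEO1/OlaR ovarian cancer cells, 600 per well, exposed 96 h at 37C to a dilution series. Viability read by CellTiter-Glo luminescence, normalized to DMSO and empty wells; activity summarized as Z-AUC.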
In general terms: Quantitative high-throughput screening tests each substance at several concentrations.

Assay [2] is described as follows: qHTS for identification of novel therapeutic agents for treatment of microphthalmiaassociated transcription factor (MiT) renal cell carcinoma (RCC) (AID 1963991).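 Also: curves scaled with 100% = DMSO viability and 0% = empty wells.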 The following applies: CellTiter-Glo, 48 h, stronger effect = lower value. The gist of the method: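 UOK109/UOK124/UOK145 (TFE3 fusions, three partners); 500 cells/well; MIPE v4.0, 1912 cpds, 11 conc.; 48 h, 37 C; CellTiter-Glo, 15 min RT; lum. Norm.: DMSO 100%, empty 0%.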

Where [3] appears, read: measured here: PEO1 parental Z-AUC.
[4] abbreviates: TFE3-RCC UOK109 viability, measured here: UOK109 Z-AUC.
[5] abbreviates: TFE3-RCC viability, measured here: UOK124 Z-AUC.
[6] abbreviates: TFE3-RCC viability, measured here: UOK145 Z-AUC.

For `COc1nccc(-c2c(-c3ccc(F)cc3)ncn2C2CCC(O)CC2)n1` (centres undefined), the Z-AUC was 1.26 (inactive) in assay [1], 1.27 in assay [1] (setting [3]) and 1.21 in assay [1] (measured here: PEO4 Z-AUC).

`CC(C)[C@H](O)C(=O)N[C@@H](C)C(=O)N[C@@H]1C(=O)N(C)CCc2ccccc21`: the Z-AUC is -0.413 (inactive) in assay [1], -0.342 in assay [1] (setting [3]) and -0.336 in assay [1] (measured here: PEO4 Z-AUC).

Take `CCn1c(-c2nonc2N)nc2cncc(CNC3CCNCC3)c21`: the results for the Z-AUC in assay [1], in assay [1] (setting [3]) and in assay [1] (measured here: PEO4 Z-AUC) were -0.284 (inactive), 0.212 and 0.661, respectively.

Consider `CC(C)C[C@@H](C(=O)N[C@H](C(=O)OC1CCCC1)c1ccccc1)[C@H](O)C(=O)NO`, for which the Z-AUC in assay [1] was -0.457 (inactive); in assay [1] (setting [3]), -0.511; in assay [1] (measured here: PEO4 Z-AUC), -0.774.

As to `COc1c(C)cnc(Cn2cnc3c(Cl)nc(N)nc32)c1C`, the figures for the Z-AUC in assay [1], in assay [1] (setting [3]) and in assay [1] (measured here: PEO4 Z-AUC) were -0.301 (inactive), -0.874 and -0.434, respectively.

In the case of `Cc1csc(-c2nnc(Nc3ccc(Oc4ncccc4-c4ccnc(N)n4)cc3)c3ccccc23)c1`, the Z-AUC is -0.397 (inactive) in assay [1], -0.785 in assay [1] (setting [3]) and -1.53 in assay [1] (measured here: PEO4 Z-AUC).

On to `Cc1cnc(-c2cc(N3CCN(C(=O)CCS(C)(=O)=O)CC3)ncc2Cl)c(C)c1`, for which the Z-AUC in assay [1] is 0.449 (inactive); in assay [1] (setting [3]) it was 1.67; in assay [1] (measured here: PEO4 Z-AUC) it was 1.63.

As for `NCc1c[nH]c(=S)n1[C@H]1CCc2c(F)cc(F)cc2C1`, the Z-AUC was -0.555 (inactive) in assay [1], -0.422 in assay [1] (setting [3]) and -0.786 in assay [1] (measured here: PEO4 Z-AUC).

Consider `Cn1c(=O)c(-c2c(Cl)cccc2Cl)cc2cnc(Nc3cccc(C(=O)O)c3)nc21`, for which the figures for the Z-AUC in assay [1], in assay [1] (setting [3]) and in assay [1] (measured here: PEO4 Z-AUC) were 0.595 (inactive), 0.413 and 0.693, respectively.

For `COC1CCC(C(=O)c2ccc3nc4c(cc3c2)CCCO4)CC1` (centres undefined), the Z-AUC in assay [1] is -0.16 (inactive); in assay [1] (setting [3]), -0.298; in assay [1] (measured here: PEO4 Z-AUC), 0.0226.

As for `CN1CCc2c(n(Cc3ccc(C(=O)NO)cc3)c3ccccc23)C1`, the Z-AUC in assay [1] was 0.742 (inactive); in assay [1] (setting [3]), 0.892; in assay [1] (measured here: PEO4 Z-AUC), 0.628.

Consider `CN1CCN(c2ncc(-c3cc(Cl)cc(Cl)c3Cl)c(N)n2)CC1`, for which the figures for the Z-AUC in assay [1], in assay [1] (setting [3]) and in assay [1] (measured here: PEO4 Z-AUC) were -0.667 (inactive), -0.953 and -0.943, respectively.

`CNC1CCC(N(Cc2cccc(-c3ccncc3)c2)C(=O)c2sc3ccccc3c2Cl)CC1` (centres undefined): the Z-AUC was 0.143 (inactive) in assay [1], 0.312 in assay [1] (setting [3]) and 0.329 in assay [1] (measured here: PEO4 Z-AUC).

Turning to `COc1cc2ncnc(Nc3cc(Br)c(O)c(Br)c3)c2cc1OC`, the Z-AUC in assay [1] was -1.45 (inactive); in assay [1] (setting [3]), -0.545; in assay [1] (measured here: PEO4 Z-AUC), -1.13.

Take `CC1CNc2c(cccc2S(=O)(=O)N[C@@H](CCCN=C(N)N)C(=O)N2CC[C@@H](C)C[C@@H]2C(=O)O)C1` (some centres undefined): the Z-AUC was 1.14 (inactive) in assay [1], 0.686 in assay [1] (setting [3]) and 1.06 in assay [1] (measured here: PEO4 Z-AUC).

On to `Cc1ccccc1C(=O)c1ccc(Nc2ccc(Br)cc2N)cc1Cl`, for which the Z-AUC in assay [1] is -0.304 (inactive); in assay [1] (setting [3]), 0.73; in assay [1] (measured here: PEO4 Z-AUC), 0.429.

Take `C=CC(=O)Nc1cccc(Sc2nc(Nc3ccc(N4CCN(C)CC4)cc3)ncc2Cl)c1`: the Z-AUC in assay [1] is -0.713 (inactive); in assay [1] (setting [3]) it was 0.0484; in assay [1] (measured here: PEO4 Z-AUC), 0.0662.

In the case of `O=C1CN2Cc3c(ccc(Cl)c3Cl)N=C2N1`, the Z-AUC in assay [1] is -0.36 (inactive); in assay [1] (setting [3]), 0.71; in assay [1] (measured here: PEO4 Z-AUC), 0.69.

Take `CCCCOCCOc1nc(-c2ccc(C(=O)O)c(F)c2)sc1C`: the Z-AUC is 1.12 (inactive) in assay [1], 0.866 in assay [1] (setting [3]) and 0.696 in assay [1] (measured here: PEO4 Z-AUC). Moreover, the values for the z-score in assay [2] (setting [4]), in assay [2] (setting [5]) and in assay [2] (setting [6]) were 1.12, 0.152 and 0.316, respectively.

Regarding `CC(C)(F)C[C@H](N[C@@H](c1ccc(-c2ccc(S(C)(=O)=O)cc2)cc1)C(F)(F)F)C(=O)NC1(C#N)CC1`, the results for the Z-AUC in assay [1], in assay [1] (setting [3]) and in assay [1] (measured here: PEO4 Z-AUC) were -0.727 (inactive), 1.36 and 0.322, respectively.

With `CCOC(=O)[C@@H](N)CCC(=O)N[C@@H](CSCc1ccccc1)C(=O)N[C@@H](C(=O)OCC)c1ccccc1`, the Z-AUC in assay [1] was 1.2 (inactive); in assay [1] (setting [3]) it was 1.04; in assay [1] (measured here: PEO4 Z-AUC), 1.07. Besides, the z-score is -0.0164 in assay [2] (setting [4]), 0.492 in assay [2] (setting [5]) and 0.0682 in assay [2] (setting [6]).

As to `CN1C(=O)C(Cc2c[nH]c3ccccc23)NC1=S` (centres undefined), the Z-AUC is -0.877 (inactive) in assay [1], -0.326 in assay [1] (setting [3]) and -0.823 in assay [1] (measured here: PEO4 Z-AUC). The z-score in assay [2] (setting [4]) is 0.322; in assay [2] (setting [5]) it was 0.546; in assay [2] (setting [6]), 0.284.

On to `O=C(c1ccc(C(=O)N2CCC(N3CCCC3)CC2)c(Nc2ccccc2)c1)N1CCC(N2CCCC2)CC1`, for which the values for the Z-AUC in assay [1], in assay [1] (setting [3]) and in assay [1] (measured here: PEO4 Z-AUC) were 0.276 (inactive), 0.308 and 0.42, respectively. Further, the z-score was determined as 0.9 in assay [2] (setting [4]), 1.07 in assay [2] (setting [5]) and 0.591 in assay [2] (setting [6]).

As to `Cc1cc2c(cc1C1(c3ccc(C(=O)O)cn3)CC1)C(C)(C)CCC2(C)C`, the Z-AUC is -0.226 (inactive) in assay [1], 0.647 in assay [1] (setting [3]) and 0.601 in assay [1] (measured here: PEO4 Z-AUC). Further, the results for the z-score in assay [2] (setting [4]), in assay [2] (setting [5]) and in assay [2] (setting [6]) were 1.13, -2.74 and 0.66, respectively.

On to `O=C(O)Cc1cccc(OCCCN(Cc2cccc(C(F)(F)F)c2Cl)CC(c2ccccc2)c2ccccc2)c1`, for which the Z-AUC in assay [1] is -0.299 (inactive); in assay [1] (setting [3]) it was 0.225; in assay [1] (measured here: PEO4 Z-AUC), 0.165. Also, the z-score is -0.604 in assay [2] (setting [4]), 0.0786 in assay [2] (setting [5]) and 0.416 in assay [2] (setting [6]).

For the molecule `CC(NCCc1ccc(O)cc1)C(O)c1ccc(O)cc1` (centres undefined), the values for the Z-AUC in assay [1], in assay [1] (setting [3]) and in assay [1] (measured here: PEO4 Z-AUC) were -0.504 (inactive), 0.762 and 0.7, respectively. Moreover, the z-score in assay [2] (setting [4]) was determined as 0.72; in assay [2] (setting [5]) it was 0.96; in assay [2] (setting [6]), 2.38.

For `CNc1nc(Nc2ccc(C(=O)N3CCOCC3)cc2OC)ncc1Cl`, the Z-AUC in assay [1] was -0.915 (inactive); in assay [1] (setting [3]) it was -0.00443; in assay [1] (measured here: PEO4 Z-AUC), 0.143. Besides, the z-score in assay [2] (setting [4]) is 0.622; in assay [2] (setting [5]) it was -0.0223; in assay [2] (setting [6]), 0.626.

In the case of `CC1=C(C(=O)Nc2cc3cn[nH]c3cc2F)C(c2ccc(C(F)(F)F)cc2)CC(=O)N1` (centres undefined), the Z-AUC is -0.362 (inactive) in assay [1], -0.272 in assay [1] (setting [3]) and -0.273 in assay [1] (measured here: PEO4 Z-AUC). In addition, the z-score in assay [2] (setting [4]) worked out at 0.673; in assay [2] (setting [5]), 0.25; in assay [2] (setting [6]), 0.771.

With `CC(C)C[C@@H](N)[C@H](O)C(=O)N[C@H](C(=O)N[C@H](C(=O)N[C@@H](CC(=O)O)C(=O)O)C(C)C)C(C)C`, the Z-AUC is -0.687 (inactive) in assay [1], -0.6 in assay [1] (setting [3]) and -0.277 in assay [1] (measured here: PEO4 Z-AUC). Also, the z-score in assay [2] (setting [4]) was 0.245; in assay [2] (setting [5]), 0.596; in assay [2] (setting [6]), -0.2.

As for `Cc1cc(OCCCS(C)(=O)=O)cc(C)c1-c1cccc(COc2ccc3c(c2)OC[C@H]3CC(=O)O)c1`, the Z-AUC was -0.127 (inactive) in assay [1], 0.128 in assay [1] (setting [3]) and 0.794 in assay [1] (measured here: PEO4 Z-AUC). Further, the z-score in assay [2] (setting [4]) amounted to 0.542; in assay [2] (setting [5]), 0.159; in assay [2] (setting [6]), 0.614.

Turning to `NC[C@H]1O[C@H](O[C@@H]2[C@@H](O)[C@@H](O[C@H]3O[C@H](CO)[C@@H](O)[C@H](N)[C@@H]3O)[C@H](N)C[C@@H]2N)[C@H](O)[C@@H](O)[C@H]1O`, the Z-AUC was 1.2 (inactive) in assay [1], 0.776 in assay [1] (setting [3]) and 0.763 in assay [1] (measured here: PEO4 Z-AUC). In addition, the z-score was 1.51 in assay [2] (setting [4]), 0.542 in assay [2] (setting [5]) and 0.0704 in assay [2] (setting [6]).
